# Compounds with a hit are over-represented: about 32% of the library has one in this group of screens.
# PostGolgi ctrl: yeast control strain growth, post-Golgi counter-screen; AID 738; 98,000 compounds, 5% hits; efflux-deficient yeast background strain, growth absorbance A615, 16 h; inhibition, % at 10 µM
# CYP2C9 activ: increases human cytochrome P450 2C9 activity; activation factor at 5 µM; 96,000 compounds, 1.4% hits; AID 1024; recombinant CYP2C9, luciferin-H conversion, luminescence; hits give high values; factor 1 = untreated enzyme, 0 = blocked; P11712;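 active = activation factor of 2 or more for CYP2C9 at a 5 µM dose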;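 also: 0 = sulfaphenazole-blocked wells and 1 = vehicle-only wells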
# Target sequence (P11712 whole entry, looked up): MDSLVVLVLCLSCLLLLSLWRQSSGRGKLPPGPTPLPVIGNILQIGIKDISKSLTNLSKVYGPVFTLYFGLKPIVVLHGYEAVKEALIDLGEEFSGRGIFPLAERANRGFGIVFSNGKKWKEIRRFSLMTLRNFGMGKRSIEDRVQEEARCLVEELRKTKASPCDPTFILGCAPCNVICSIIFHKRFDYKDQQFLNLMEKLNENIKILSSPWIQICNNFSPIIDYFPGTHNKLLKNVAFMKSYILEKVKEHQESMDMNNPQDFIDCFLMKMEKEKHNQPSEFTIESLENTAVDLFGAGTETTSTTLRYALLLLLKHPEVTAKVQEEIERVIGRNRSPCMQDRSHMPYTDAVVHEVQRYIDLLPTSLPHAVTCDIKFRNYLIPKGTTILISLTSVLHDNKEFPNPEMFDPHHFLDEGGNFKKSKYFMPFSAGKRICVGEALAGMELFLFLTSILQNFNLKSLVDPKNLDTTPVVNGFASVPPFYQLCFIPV
# CYP2C19 activ: increases human CYP2C19 enzyme activity; AID 1025; 96,000 tested, under 10 active; recombinant CYP2C19, luciferin-H EGE luminescence; hits give high values; 0 = fully inhibited enzyme, 1 = untreated enzyme; P33261; activation factor at 5 µM;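 active = activation factor of at least 2 at 5 µM in the primary screen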;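 also: 0 = wells with 2.5 mM tranylcypromine and 1 = vehicle-only wells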
# CYP2C19 inh: blocks human cytochrome P450 2C19 | P33261 | AID 778 | CYP2C19 Supersomes, luciferin-H EGE luminescence, 30 min | 96,000 compounds, 21% hits | inhibition, % at 5 µM;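 active = CYP2C19 inhibition above a set limit at 5 µM in the primary screen, cut at about 50% in these data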;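 also: plate controls were negative control wells for no effect and 2.5 mM tranylcypromine positive control for full effect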
# CYP2C9 inhib: blocks human cytochrome P450 2C9 | P11712 | CYP2C9 Supersomes, luciferin-H conversion, luminescence | inhibition, % at 5 µM | 96,000 compounds, 20% hits | AID 777;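 active = blocking of liver enzyme CYP2C9 beyond about 50% at 5 µM, limit read from the data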
# PostGolgi yeast: growth inhibition of a yeast mutant, post-Golgi transport screen; post-Golgi transport phenotypic cell assay; inhibition, % at 10 µM; 98,000 compounds, 0.9% hits;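 also: yeast cells grown in 1536-well plates; yeast grown about 18 h at 30C before absorbance read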
# The depositor's hits bear a star; x = no result shown. Rule as the data show it, unless noted: active = inhibition above about 30%; inactive = the rest.
SMILES,PostGolgi ctrl,CYP2C9 activ,CYP2C19 activ,CYP2C19 inh,CYP2C9 inhib,PostGolgi yeast
COc1nc(-c2ccccc2)ccc1-c1noc(-c2ccccc2F)n1,3,0.9,1.1,-10,14,-2
CC(=O)Nc1nonc1NC(=O)c1ccc(C(C)(C)C)cc1,4,0.8,0.6,42,20,5
CC(=O)c1c(C)[nH]c(C(=O)CSc2nnc(-c3ccco3)n2Cc2ccccc2)c1C,2,0.3,0.3,73*,70*,22
CCCCC(=O)NCCc1cc2c(OC)ccc(OC)c2[nH]c1=O,7,2.3*,1,3,-132,15
O=C(OCCN=C1NS(=O)(=O)c2ccccc21)C1CC(=O)N(c2ccc3ccccc3c2)C1 (stereo not given),-8,1.3,0.7,31,-34,-5
Cn1c(SCc2cc(=O)n3cc(Br)ccc3n2)nnc1C1COc2ccccc2O1 (stereo not given),5,0.5,0.7,30,54*,4
COC(=O)COc1cccc2c(=O)n(CC(=O)N3CCCc4ccccc43)ccc12,-2,0.9,0.9,6,8,-9
C=CCn1c(N)c(-c2nc3ccccc3n2C)sc1=S,-6,0.1,0.6,44,86*,-6
O=C(Cc1ccccc1)Nc1cccc(N2CCCC2)c1,1,0.2,0.7,26,77*,-2
CCCN(CCC)C(=O)CC(c1ccccc1)c1cc(Br)ccc1O (stereo not given),47*,0.6,0.6,43,42,-5
CCOC(=O)c1cccc(NC(=O)c2cc3sccc3n2C)c1,18,0.1,0,96*,92*,-2
CCOc1ccccc1NC1=CC(=O)CC(c2ccccc2)C1 (stereo not given),4,0.9,0.5,50,7,8
Cc1ccccc1NC(=O)CN1C(=O)NC2(CCCCC2)C1=O,4,0.8,0.9,11,24,3
Cn1c(=O)n(C)c2cc([N+](=O)[O-])c(N3CCN(C(=O)c4ccc(Cl)cc4)CC3)cc21,13,0.7,1,2,27,8
O=C(CCC(=O)NNC(=O)Nc1ccc(Cl)cc1)NCc1ccccc1,-1,0.9,1,3,11,-1
CC12CC(c3ccccc3O1)N(C(=O)c1ccco1)C(=S)N2c1ccc(F)cc1 (stereo not given),23,0.6,0.4,63*,45,-7
Cc1ccc(C2CC(c3ccc(C)cc3)n3nc(N)nc3N2)cc1 (stereo not given),9,0.6,0.5,47,42,3
COc1cccc(Nc2nnc(SCC(=O)N(CC(C)C)CC(C)C)s2)c1,16,0.6,0.7,32,37,-6
CCS(=O)(=O)CCSC(=N)N,-2,0.7,0.8,17,34,5
Cc1cc(C)nc(-n2nc(C)cc2NC(=O)CN2CCc3ccccc3C2)n1,20,0.1,0.1,86*,89*,-2
CCOc1ccc(Cl)cc1S(=O)(=O)n1cnc2cc(C)c(C)cc21,40*,0.4,0.1,91*,58*,-10
O=C(CCNS(=O)(=O)c1cccs1)NCc1cccs1,4,0.8,0.5,47,18,-1
CCCCSc1nc(C)cc(C)c1S(=O)(=O)c1ccccc1C,14,0.6,0.3,75*,39,0
O=C(Cn1cc2c(n1)CCCC2)NCc1cccnc1,-11,0.9,0.9,11,14,4
O=C(Nc1nc2ccccc2n1CCN1CCCCC1)C1CCCCC1,8,0.9,0.8,16,6,9
SMILES,PostGolgi ctrl,CYP2C9 activ,CYP2C19 activ,CYP2C19 inh,CYP2C9 inhib,PostGolgi yeast
O=C(c1ccccc1)N1CCN(c2ccc(Cl)cc2)CC1,-8,0.3,0,98*,68*,12
O=C(CSCC(=O)N1CCN(c2ccccc2)CC1)Nc1nc(-c2ccc(Cl)s2)cs1,16,0.4,1,-2,61*,16
Cc1onc(-c2ccccc2)c1C(=O)N1CCCSC1=Nc1ccccc1,13,0.4,0,98*,61*,9
Cc1ccc(C2CC(=O)N3CN(Cc4ccco4)CSC3=C2C#N)cc1 (stereo not given),-1,0.5,0.7,33,47,-2
CN(C)S(=O)(=O)c1ccc2c(c1)C(CC(=O)O)NC2=O (stereo not given),-3,0.8,0.9,8,16,-4
COC(=O)C(NC(=O)c1ccc(Cl)cc1)(Nc1nc(C)cs1)C(F)(F)F (stereo not given),19,0.8,0.3,74*,17,-13
O=C(c1cccs1)N1CCN(CCc2ccccc2)CC1,1,0.6,0.2,79*,43,19
CCN(CCCCN1C(=O)c2ccccc2C1=O)c1ccc2c(c1)C(=O)N(C)C2=O,9,0.5,0.5,45,46,3
O=C(c1ccco1)N1CCN(S(=O)(=O)c2ccc(S(=O)(=O)NC3CCCC3)cc2)CC1,10,0.9,1,-5,14,0
COc1cc(C2=NOC(C(=O)NCc3ccc(F)cc3)C2)cc(OC)c1OC (stereo not given),20,1.6,0.3,69*,-61,-7
Cc1ccc(-c2cc(C(=O)NCc3ccc4c(c3)OCO4)[nH]n2)c(O)c1C,31*,0.8,1,3,21,-3
Cc1cc(C)nc(/N=c2/ssnc2Cl)c1,54*,0.8,0.9,9,22,64*
O=C(NCC1CCCO1)c1onc(CSc2ccc(F)cc2)c1C(=O)O (stereo not given),15,0.9,0.9,15,14,-5
CCCCCn1c(NC(=O)c2ccco2)c(S(=O)(=O)c2ccc(C)cc2)c2nc3ccccc3nc21,10,0.8,0.9,6,22,2
COc1cccc(CN(CC2CCCO2)S(=O)(=O)c2ccc(S(=O)(=O)N(C)C)cc2)c1 (stereo not given),5,0.5,0.7,26,46,-2
CCc1cc2c(=O)c(-c3nc4ccccc4n3C)c(C)oc2c(CN2CCN(CCO)CC2)c1O,-1,0.8,1,-1,17,52*
COc1cc(NC(=O)Cc2cccs2)cc(OC)c1,1,0.6,0.2,81*,40,-4
O=C(Cc1c(F)cccc1Cl)c1ccc(O)cc1O,11,0.8,0.7,28,16,4
COc1cccc(NC(=O)N(CCCN2CCOCC2)C(C)c2cc3ccccc3o2)c1 (stereo not given),14,0.5,0.5,46,52*,-2
Cc1c(C(=O)NC2CC2)oc2ccc(S(=O)(=O)N3CCCCCC3)cc12,x,0.6,0.7,27,40,x
O=C(c1cccs1)N1CCN(Cc2cccnc2)CC1,x,0.6,0.2,83*,37,x
CCOc1ccc(NC(=O)CN(c2ccc(OC)cc2)S(C)(=O)=O)cc1,0,0.5,0.8,25,49,-6
CCc1nc(N2CCN(Cc3ccc4c(c3)OCO4)CC2)c2oc3ccccc3c2n1,15,0.5,0.7,32,51*,12
Cc1cc(NCCN(C)C)n2nc(-c3cccs3)cc2n1,3,0.8,1,4,17,2
Cc1cc(C)nc(N2CCN(c3nc(C)cc(C)n3)CC2)n1,3,1.1,1.1,-13,-11,0
CCOC(=O)N1CCN(C(=O)CCCn2nc(C)c3sc4ccccc4c3c2=O)CC1,-1,2.4*,0.9,5,-137,-4

# Bioassay records: PubChem, several laboratories
